Bioassay records from PubChem BioAssay.
Sampled rows, rich in hits. Any-hit rate of the full collection: about 2.4%.
MEKK2wt PB1 HTS = raises or lowers MEK5 binding to wildtype human MEKK2 PB1 domain | binding response (% of control), % at 10 µM | Q9Y2U5 | bead flow cytometry, Alexa488-MEK5 binding to MEKK2 WT; actives lie on both sides | actives 1.1% (n = 290,000); in the data active = binding response below about 67% or above about 130%
Arbovirus anti = blocks arbovirus infection; arbovirus infection cell-based antiviral screen; inhibition, % at 10 µM; actives 0.37% (n = 200,000); in the data active = inhibition above about 30%
MEKK3 PB1 HTS = raises or lowers MEK5 binding to the human MEKK3 PB1 domain | Q99759 | bead-based flow cytometry, Alexa488-MEK5 binding to MEKK3; actives lie on both sides; 0 = blocked by unlabeled MEK5, 100 = vehicle | binding response (% of control), % at 10 µM | actives 1.4% (n = 290,000) | AID 1529;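 active = binding response more than 3 SD above or below the average of its plate-row segment, actives on both sides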;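 note: Alexa488 bead fluorescence after subtracting the streptavidin-only scavenger bead signal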
Target sequence (Q99759 whole entry, looked up, the tested form may be a part): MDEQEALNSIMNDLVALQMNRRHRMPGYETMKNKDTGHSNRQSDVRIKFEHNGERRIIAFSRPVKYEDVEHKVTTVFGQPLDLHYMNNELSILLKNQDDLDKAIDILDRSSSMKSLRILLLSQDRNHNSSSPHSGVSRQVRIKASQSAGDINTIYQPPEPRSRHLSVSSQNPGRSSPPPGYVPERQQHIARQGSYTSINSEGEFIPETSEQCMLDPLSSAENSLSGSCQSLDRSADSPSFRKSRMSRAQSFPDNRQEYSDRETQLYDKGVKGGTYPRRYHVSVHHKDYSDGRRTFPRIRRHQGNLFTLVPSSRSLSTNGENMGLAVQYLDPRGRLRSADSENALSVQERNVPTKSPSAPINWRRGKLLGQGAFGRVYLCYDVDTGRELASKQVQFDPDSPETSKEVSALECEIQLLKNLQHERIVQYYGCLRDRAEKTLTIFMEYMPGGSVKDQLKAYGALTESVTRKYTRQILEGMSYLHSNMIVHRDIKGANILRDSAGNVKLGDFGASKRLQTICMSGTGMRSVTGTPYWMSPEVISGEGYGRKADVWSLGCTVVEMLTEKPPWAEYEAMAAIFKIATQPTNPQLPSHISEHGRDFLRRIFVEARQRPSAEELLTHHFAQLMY
MEKK2 mut-MEK5 = signal of MEK5 binding to mutant human MEKK2 PB1 domain. bead flow cytometry, Alexa488-MEK5 binding to MEKK2 mutant. percent response, % at 10 µM. actives 0.35% (n = 290,000); in the data active = percent response above about 24%, passing the limit was not always enough
Pf gametocyte = inhibitors of late stage P. falciparum gametocyte viability | P. falciparum stage V gametocytes, ATP luminescence, 24 h | inhibition, % at 10.9 µM | actives 0.065% (n = 150,000) | AID 743093;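 active = inhibition above the mean plus 3 SD of compounds within the control limits, set per campaign, cut at about 38% in these data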;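 note: 0% = DMSO wells and 100% = medium only without gametocytes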
MEKK2wt confirm = raises or lowers MEK5 binding to wildtype human MEKK2, retest. shares compounds with MEKK3 PB1 HTS. bead flow cytometry, Alexa488-MEK5 binding to MEKK2 WT; actives lie on both sides. binding response (% of control), % at 10 µM. actives 2.4% (n = 5,900); in the data active = binding response below about 16% or above about 210%; inactive = in between
MEKK2mut confirm = signal of MEK5 binding to mutant human MEKK2, retest. actives 2% (n = 5,900). shares compounds with MEKK3 PB1 HTS. percent response, % at 10 µM. bead flow cytometry, Alexa488-MEK5 binding to MEKK2 mutant; in the data active = percent response mostly above about 71%, no sharp cut-off; inactive = mostly below about 38%;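 note: higher means compound restores mutant binding toward wildtype level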
MEKK3-MEK5 inh = confirmation of inhibitors of MEK5 binding to human MEKK3. shares compounds with MEKK3 PB1 HTS. actives 1.8% (n = 5,900). binding response (% of control), % at 10 µM. bead flow cytometry, Alexa488-MEK5 binding to MEKK3; active compounds read low;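 active = binding response below 72% of control, or above a set upper limit, though filed actives all read lower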;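 note: 100% = DMSO only wells and 0% = binding blocked by excess unlabeled MEK5; lower values mean stronger disruption of MEK5 binding to MEKK3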
* = called active by the depositor; nt = not tested or not shown; [ ] = remark or other dose.

SMILES | MEKK2wt PB1 HTS | Arbovirus anti | MEKK3 PB1 HTS | MEKK2 mut-MEK5 | Pf gametocyte | MEKK2wt confirm | MEKK2mut confirm | MEKK3-MEK5 inh
CC(C)C(=O)N1N=C(c2ccc(NS(C)(=O)=O)cc2)CC1c1cccs1 (centres undefined) | 101 | -7 | 101 | 1 | -12 | nt | nt | nt
O=C(NCc1cccs1)c1ccc(Cl)c(S(=O)(=O)N2CCCC2)c1 | 93 | 11 | 74*[inhibitor] | -2 | -8 | 105 | -1 | 103
Cc1ccc(/C=N/NC(=O)c2ccoc2C)o1 | 110 | -12 | 130* | 1 | 6 | 106 | 7 | 108
Cc1ccc(S(=O)(=O)N(CCO)Cc2cc3ccc(C)c(C)c3[nH]c2=O)cc1 | 104 | -11 | 97 | 2 | nt | nt | nt | nt
COCCNc1nnc(SCC(=O)Nc2cc(-c3ccccc3)nn2-c2ccccc2)s1 | 100 | 5 | 68*[inhibitor] | -1 | 2 | 127 | 8 | 104
COc1ccc(NC(=O)N2CCCC2C(=O)NCc2ccc(F)cc2)cc1 (centres undefined) | 103 | 3 | 120 | 5 | nt | nt | nt | nt
CN(C)CCN(C(=O)c1ccc2c(c1)CCCC2)c1nc2c(F)cccc2s1 | 117 | nt | 102 | 11 | nt | nt | nt | nt
C#CCOCCOCCOCCNc1nc(N2CCN(C(=O)[C@H](CCCCN)n3cc([C@@H](N)CC(C)C)nn3)CC2)nc(N2CCN(C(=O)[C@H](Cc3ccc(O)cc3)n3cc([C@@H](N)CC(C)C)nn3)CC2)n1 | 151* | 5 | 109 | 38 | nt | 140 | 20 | 106
Cc1ccc(S(=O)(=O)N(CC(=O)Nc2ccc(Cl)c([N+](=O)[O-])c2)C2CCCCC2)cc1 | 146* | 15 | 107 | 27 | -7 | 132 | 20 | 106
Cc1cc(C)c(S(=O)(=O)c2ccccc2C(=O)O)c(C)c1 | 124 | 4 | 126* | 6 | nt | 101 | 9 | 104
COc1ccc(OC)c(NC(=O)c2cc(S(=O)(=O)N3CCCC3)cn2C)c1 | 101 | nt | 99 | 2 | nt | nt | nt | nt
Cc1ccc(C(=O)/C=C/c2ccc(-c3ccc(C)cc3)o2)cc1 | 89 | 5 | 101 | 0 | nt | nt | nt | nt
O=C(Nc1ccnn1C1CCN(Cc2ccc(OC(F)F)cc2)CC1)C1CCCC1 | 135* | nt | 104 | 12 | nt | 136 | 14 | 101
CCN1CCC(CNCc2cn(-c3ccc(OC)cc3)nc2-c2ccccc2Cl)C1 (centres undefined) | 180* | -28 | 104 | 34 | 14 | 189 | 69 | 113
COc1ccc(OC)c(NC(=S)N2CCN(Cc3ccccc3)CC2)c1 | 103 | 0 | 102 | 2 | 0 | nt | nt | nt
Cc1ccc2nc(Cl)c(/C=N/Nc3ccc(C(=O)O)cc3)cc2c1 | 86 | nt | 99 | -3 | -6 | nt | nt | nt
CCc1cccc(C)c1N(C(=O)Cn1c(=O)[nH]c2ccccc21)C(C)COC (centres undefined) | 114 | 6 | 111 | 24* | -3 | 99 | -3 | 100
Cc1cccc(NC(=O)CCN2CCN(C/C=C/c3ccccc3)CC2)c1 | 107 | -5 | 102 | 11 | -62 | nt | nt | nt
CCS(=O)(=O)c1nn2c(N)c(/C=C3/C=CC(=O)C(OC)=C3)c(=O)nc2s1 | 100 | -4 | 99 | -2 | -4 | nt | nt | nt
NS(=O)(=O)c1ccc(-c2ccc(/C=C3\SC(=S)N(C4CCS(=O)(=O)C4)C3=O)o2)cc1 (centres undefined) | 56*[inhibitor] | nt | 78 | -31 | -24 | 76 | -12 | 98
C=C(C)[C@@H]1CC=C(CN2CCC(N3CCC(C(=O)N4CCCC4)CC3)CC2)CC1 | 142* | -20 | 94 | 31 | 12 | 129 | 19 | 110
Cc1nc(-c2nc(-c3c(C(=O)NN)noc3C)cs2)cs1 | 122 | 0 | 147* | 6 | 13 | 109 | 9 | 106
COc1ccc(CCNC(=O)c2cc3c(=O)n(C)c4ccccc4c3n2C)cc1OC | 114 | nt | 132* | 31 | 0 | 97 | -6 | 96
COc1cc(OC)cc(C(=O)NNC(=O)c2ccccn2)c1 | 106 | -35 | 135* | 0 | -5 | 113 | 5 | 105
Cc1nn(-c2ccccc2)c(Cl)c1/C=N/NC(=O)OC(C)(C)C | 95 | 16 | 96 | 0 | -24 | nt | nt | nt
SMILES | MEKK2wt PB1 HTS | Arbovirus anti | MEKK3 PB1 HTS | MEKK2 mut-MEK5 | Pf gametocyte | MEKK2wt confirm | MEKK2mut confirm | MEKK3-MEK5 inh
CSCCC(NC(=O)/C(=C/c1ccco1)NC(=O)c1ccc(Br)o1)C(=O)O (centres undefined) | 112 | nt | 105 | 8 | nt | nt | nt | nt
CSc1nc(NCCCO)c2c3c(sc2n1)CN(C)CC3 | 96 | nt | 98 | -4 | -12 | nt | nt | nt
Cc1ccc([N+](=O)[O-])c(OCCCN2CCCCCC2)c1 | 169* | -6 | 99 | 66* | -7 | 130 | 16 | 104
Cc1c2cnn(CC(=O)NCCN3CCOCC3)c(=O)c2c(C)n1Cc1ccccc1 | 101 | nt | 100 | 3 | nt | nt | nt | nt
CCCN1CCC(=O)N([C@H](CSc2ccc(OC)cc2)c2ccccc2)CC1 | 165* | nt | 129* | 4 | 22 | 111 | 3 | 103
CN(C)c1nc(NCc2ccccc2)nc(N/N=C/c2cccc(Br)c2)n1 | 139* | 0 | 108 | 15 | nt | 125 | 13 | 106
COC(=O)c1cc(=O)nc2sc3cc(OC)ccc3n12 | 106 | 4 | 122* | 6 | nt | 107 | 6 | 106
CCCCOC(=O)c1ccc(NC(=O)C(=O)CC(=O)c2ccc(OC)cc2)cc1 | 101 | nt | 109 | 5 | nt | nt | nt | nt
CCc1ccc(OCC(=O)N/N=C/c2cc([N+](=O)[O-])ccc2N2CCCCCC2)cc1 | 104 | -5 | 136* | 0 | -5 | 106 | 9 | 103
CCOc1ccc(C(=O)Nc2ncccc2Cl)cc1 | 89 | -7 | 99 | -7 | -9 | nt | nt | nt
COc1ccc2nc(SCC(=O)NCc3ccc(S(N)(=O)=O)cc3)[nH]c2c1 | 107 | nt | 102 | 5 | nt | nt | nt | nt
O=C(CCc1nnc(-c2ccccc2)o1)c1ccc(Cl)cc1 | 93 | nt | 91 | -9 | -1 | nt | nt | nt
N#CCCN(CCC#N)C(=S)NC1CC2C=CC1C2 (centres undefined) | 93 | nt | 85 | -18 | 19 | nt | nt | nt
CCOC(=O)COc1ccc(/C=C2/C(=O)NN(c3ccc(F)cc3)C2=O)cc1OC | 167* | nt | 116 | 15 | 10 | 98 | -1 | 101
Cc1cccc(N2CCN(C(=S)Nc3ccc4nc(N5CCN(C)CC5)cc(C)c4c3)CC2)c1C | 47*[inhibitor] | -20 | 30*[inhibitor] | -39 | -2 | 94 | -20 | 75
Cc1nn(C(C)C)c(C)c1CN1CCN(Cc2ccsc2)C(CCO)C1 (centres undefined) | 112 | -2 | 102 | 12 | -12 | nt | nt | nt
O=C(CCCN1C(=O)c2ccccc2C1=O)N1CCc2ccccc2C1 | 99 | 1 | 99 | -5 | -5 | nt | nt | nt
Cn1c(=O)c2sccc2n2c(CCCC(=O)N3CCCCC3)nnc12 | 102 | nt | 101 | 5 | nt | nt | nt | nt
